Measurements from PubChem BioAssay (EPA / NIEHS).
Where “and” joins values, the source holds several entries; their conditions need not be identical. Equal entries are not always repeated. The source holds several records for some structures; these can differ, active in one and inactive in another. Calls of active or inactive are those of the source. The calls were made as follows: active = hit-call score of the fitted dose curve at least 0.9, where 1 is the maximum; inactive = score below 0.9.

read-out: CD40, CD40 (gene 958); assay: BSK_IMphg_CD40: BioMAP Diversity Plus: IMphg Assay for CD40 Biomarker Activity (AID 2284288); conditions: primary human endothelial cells with macrophages
Experimental: BSK_IMphg is a cell-based, multiplexed-readout assay that uses venular endothelial cells and macrophages, a human vascular primary cell, with measurements taken at 24 hours after chemical dosing in a microplate: 96-well plate.BSK_IMphg_CD40 is an assay component measured in the BSK_IMphg assay. It measures CD40 antibody related to regulation of gene expression using ELISA technology.Data from the assay component BSK_IMphg_CD40 was analyzed at the endpoint, BSK_IMphg_CD40, in the positive analysis fitting direction relative to DMSO as the negative control and baseline of activity. Using a type of binding reporter, gain or loss-of-signal activity can be used to understand protein changes. To generalize the intended target to other relatable targets, this assay endpoint is annotated to the 'cytokine' intended target family, where the subfamily is 'inflammatory factor'.
The levels of cell surface (or secreted, indicated by the prefix "s") biomarker endpoints were measured by ELISA. Overt cytotoxicity to cells in confluent adherent cultures (all systems other than the BT system) was assessed by measuring total protein levels using sulforhodamine B (SRB) staining in parallel cultures at the time of biomarker measurements, indicated as SRB endpoints. For proliferation assays for adherent cell types, individual cell types are cultured at sub-confluence and relative cell numbers quantified by SRB staining at time points optimized for each system (48 h: 3C and CASM3C systems; 72 h: BT and HDF3CGF systems; 96 h: SAg system). SRB was performed by staining cells with 0.1% SRB after fixation with 10% TCA and reading wells at 560 nm.Viability and proliferation of PBMC (T cells) was quantified by Alamar Blue reduction for the SAg and BT systems. For PBMC viability (referred to as PBMC Cytotoxicity within the assay endpoint names), cells were plated (75,000/well in a 96-well plate) and then chemical samples added for 1 h before addition of activators, SEB and TSST-1 (20 ng/mL final concentration each). Cells were incubated for 90 h. Then, Alamar Blue (20 uL/well) (Invitrogen, Cat DAL1100) was added for 6 h, and the plates were read with a fluorescence microplate reader at 546/580 nm (excitation/emission). For PBMC proliferation, cells were plated and activated as above but incubated for only 16 h prior to addition of Alamar Blue. Plates were read after 6 h.

Compound	outcome	AC50
O=C(O)C(F)(OC(F)(F)C(F)(OC(F)(F)C(F)(F)C(F)(F)F)C(F)(F)F)C(F)(F)F (stereo not given)	inactive	–
C=CC(=O)OCC(F)(F)C(F)(F)C(F)(F)C(F)(F)COC(=O)C=C	–	18.8 µM (active) and 25 µM (active)
O=C(O)C(F)(F)C(F)(F)C(F)(F)C(F)(F)C(F)(F)C(F)(F)C(F)(F)C(F)(F)C(F)(F)C(F)(F)C(F)(F)C(F)(F)C(F)(F)F	inactive	–
FC(F)(F)C(F)(F)C(F)(F)CI	inactive	–
O=C(O)C(F)(OC(F)(F)C(F)(OC(F)(F)C(F)(OC(F)(F)C(F)(F)C(F)(F)F)C(F)(F)F)C(F)(F)F)C(F)(F)F (stereo not given)	inactive	–
O=S(=O)(OCCOC(F)(F)F)C(F)(F)F	inactive	–
FC(F)(F)C(F)(F)CNCC(F)(F)C(F)(F)F	inactive	–
O=C(O)C(F)(F)C(F)(F)C(F)F	inactive	–
OCC(F)(F)C(F)(F)C(F)(F)C(F)(F)C(F)(F)C(F)(F)F	inactive	–
O=C(O)C(F)(F)C(F)(F)C(F)(F)C(F)(F)C(F)(F)C(F)(F)C(F)(F)C(F)(F)Cl	–	44.5 µM (active) and 46.5 µM (active)
C=CC(F)(F)C(F)(F)C(F)(F)C(F)(F)C(F)(F)C(F)(F)C(F)(F)C(F)(F)C=C	inactive	–
C=C(C)C(=O)OCC(F)(F)C(F)(F)C(F)(F)F	inactive	–
N=C(N)C(F)(F)C(F)(F)C(F)(F)C(F)(F)C(F)(F)C(F)(F)C(F)(F)F	inactive	–
O=C(O)C(F)(F)C(F)(F)C(F)(F)F	inactive	0.319 µM (active)
C=CC(F)(F)C(F)(F)C(F)(F)C(F)(F)C(F)(F)C(F)(F)C(F)(F)C(F)(F)F	inactive	–
O=S(=O)(O)C(F)(F)C(F)(F)C(F)(F)C(F)(F)C(F)(F)C(F)(F)C(F)(F)F	inactive	–
Cc1ccc(S(=O)(=O)OCC(F)(F)C(F)(F)C(F)(F)C(F)(F)C(F)(F)C(F)F)cc1	inactive	–
O=C(O)C(F)(F)C(F)(F)C(F)(F)C(F)(F)F	inactive	–

Compound	outcome	AC50
FC(F)(F)C(F)(F)C(F)(F)C(F)(F)C(F)(F)C(F)(F)C(F)(F)Br	inactive	–
OCCCC(F)(F)C(F)(F)C(F)(F)F	inactive	–
O=C(Cl)C(F)(F)C(F)(F)C(F)(F)C(F)(F)C(F)(F)C(F)(F)C(F)(F)C(F)(F)F	inactive	36.6 µM (active)
FC(F)(F)C(F)(F)C(F)(F)C(F)(F)CCI	inactive	–
CCO[Si](CCC(F)(F)C(F)(F)C(F)(F)C(F)(F)C(F)(F)C(F)(F)F)(OCC)OCC	inactive	–
O=C(O)C=C(C(F)(F)F)C(F)(F)F	inactive	–
FC(F)(F)C(F)(F)C(F)(F)C(F)(F)C(F)(F)C(F)(F)CC1CO1 (stereo not given)	inactive	–
CCCCCCCCC(F)(F)C(F)(F)C(F)(F)C(F)(F)C(F)(F)C(F)(F)F	inactive	–
OCC(F)(F)C(F)(F)C(F)(F)C(F)F	inactive	–
O=P(O)(O)OCCC(F)(F)C(F)(F)C(F)(F)C(F)(F)C(F)(F)C(F)(F)F	inactive	–
C=CC(=O)OCC(F)(F)C(F)(F)C(F)(F)C(F)(F)C(F)(F)C(F)(F)C(F)(F)F	inactive	6.54 µM (active)
FC(F)(F)C(F)(F)C(F)(F)C(F)(F)C(F)(F)C(F)(F)CCS	inactive	–
C=C(C)C(=O)OCC(F)(F)C(F)(F)C(F)(F)C(F)(F)C(F)(F)C(F)(F)C(F)(F)F	inactive	–
C=C(C)C(=O)OCCC(F)(F)C(F)(F)C(F)(F)C(F)(F)C(F)(C(F)(F)F)C(F)(F)F	inactive	–
OCC(F)(F)C(F)(F)C(F)(F)C(F)(F)C(F)(F)C(F)F	inactive	1.79 µM (active)
FC(F)(F)C(F)(F)C(F)(F)C(F)(F)C(F)(F)C(F)(F)C(F)(F)C(F)(F)F	inactive	–
NC(=O)C(F)(F)C(F)(F)C(F)(F)C(F)(F)F	inactive	–
O=C(O)C(F)(F)C(F)(F)C(F)(F)C(F)(F)C(F)(F)C(F)(F)C(F)(F)C(F)(F)C(F)(F)C(F)(F)C(F)(F)C(F)(F)F	–	13.3 µM (active) and 16.4 µM (active)
